Results reported in the supplement of paper PMC12067926.

Columns and labels:
Assay in all cases: relative growth (AUC of 72 h growth curve relative to DMSO control, dAUC) (ratio); higher = more growth (less inhibition), active = hit call of the paper
Settings in all cases: 20 µM;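 active = growth AUC significantly below the DMSO wells by Dunnett test; inactive = the rest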
[1] = system: Prolinoborus 1 (Prolinoborus fasciculus)
Procedure, shortened: (§1)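 Whole sediment communities and bacterial isolates from Icelandic stream sediments and Silwood Park soil were brought to carrying capacity in Luria–Bertani medium. They were then diluted 1:100 into 96-well plates with each chemical at 20 µM in 1% DMSO, and A600 was recorded every hour for 72 h. The area under each growth curve, integrated by spline, was averaged across three biological replicates. This figure, divided by the mean of the DMSO controls, gives relative growth (dAUC).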

[2] = system: Pseudomonas 1 (Pseudomonas baetica)
Procedure, shortened: as §1

[3] = system: Pseudomonas 2 (Pseudomonas vancouverensis)
Procedure, shortened: as §1

[4] = system: Pseudomonas 3 (Pseudomonas mandelii)
Procedure, shortened: as §1

[5] = system: Pseudomonas 4 (Pseudomonas peli)
Procedure, shortened: as §1

[6] = system: Pseudomonas 5 (Pseudomonas baetica)
Procedure, shortened: as §1

[7] = system: Pseudomonas 6 (Pseudomonas sp.)
Procedure, shortened: as §1

[8] = system: Rhizobium 1 (Rhizobium herbae)
Procedure, shortened: as §1

[9] = system: Serratia 1 (Serratia sp. 2015-2462-01)
Procedure, shortened: as §1

[10] = system: Sphingomonas 2 (Sphingomonas sp.)
Procedure, shortened: as §1

Measured: relative growth

CC1=NNC(=O)N(/N=C/c2cccnc2)C1
inactive: [1] 1.05 | [2] 0.636 | [3] 1.03 | [4] 0.986 | [5] 0.986 | [6] 0.971 | [7] 0.931 | [8] 1.03 | [9] 0.937 | [10] 1.03

CC(C)OC(=O)Nc1cccc(Cl)c1
inactive: [1] 0.976 | [2] 0.905 | [3] 0.958 | [4] 1.04 | [5] 0.981 | [6] 0.991 | [7] 0.921 | [8] 0.876 | [9] 0.974 | [10] 0.926

O=C(O)c1nc(Cl)ccc1Cl
inactive: [1] 0.949 | [2] 1 | [3] 0.984 | [4] 1 | [5] 0.969 | [6] 0.971 | [7] 1.03 | [8] 1.05 | [9] 0.977 | [10] 0.931

CC(Oc1ccc(Oc2ncc(C(F)(F)F)cc2Cl)cc1)C(=O)O (stereo not given)
inactive: [1] 0.983 | [2] 1.1 | [3] 1.04 | [4] 1.05 | [5] 1 | [6] 1.03 | [7] 1.17 | [8] 1.11 | [9] 0.972 | [10] 1.08

CNC(=O)Oc1cccc(/N=C/N(C)C)c1
inactive: [1] 0.966 | [2] 1.04 | [3] 0.989 | [4] 1.1 | [5] 0.942 | [6] 1.07 | [7] 1.17 | [8] 0.99 | [9] 0.97 | [10] 1.05

COC(=O)NC(=S)Nc1ccccc1NC(=S)NC(=O)OC
inactive: [1] 0.975 | [2] 1.04 | [3] 0.969 | [4] 0.99 | [5] 0.95 | [6] 1.06 | [7] 1.14 | [8] 0.959 | [9] 0.987 | [10] 1.01

CC(C1CC1)C(O)(Cn1cncn1)c1ccc(Cl)cc1 (stereo not given)
active: [2] 0.624
inactive: [1] 0.901 | [3] 0.955 | [4] 0.971 | [5] 0.991 | [6] 0.986 | [7] 1.03 | [8] 0.947 | [9] 1 | [10] 1.13

CCCC1COC(Cn2cncn2)(c2ccc(Cl)cc2Cl)O1 (stereo not given)
inactive: [1] 0.954 | [2] 1.08 | [3] 0.967 | [4] 1 | [5] 0.914 | [6] 0.987 | [7] 1.02 | [8] 0.931 | [9] 0.944 | [10] 1.11

C#CCN1C(=O)COc2cc(F)c(N3C(=O)C4=C(CCCC4)C3=O)cc21
inactive: [1] 0.972 | [2] 1.1 | [3] 1 | [4] 1.04 | [5] 0.985 | [6] 1.05 | [7] 1.05 | [8] 0.908 | [9] 0.938 | [10] 0.959

Fc1ccc([C@]2(Cn3cncn3)O[C@H]2c2ccccc2Cl)cc1 (racemic)
inactive: [1] 0.982 | [2] 0.942 | [3] 0.973 | [4] 1.04 | [5] 0.967 | [6] 0.992 | [7] 1.07 | [8] 1.08 | [9] 0.972 | [10] 1.01

CCOP(=S)(OCC)Oc1nc(Cl)c(Cl)cc1Cl
inactive: [1] 0.989 | [2] 1.04 | [3] 1.01 | [4] 1.05 | [5] 0.991 | [6] 1.06 | [7] 1.08 | [8] 0.929 | [9] 0.993 | [10] 1.07

Cc1nc(N(C)C)nc(OC(=O)N(C)C)c1C
inactive: [1] 0.948 | [2] 1 | [3] 0.96 | [4] 0.978 | [5] 0.949 | [6] 0.991 | [7] 1.02 | [8] 1.22 | [9] 0.992 | [10] 0.968

O=C1C2CC=CCC2C(=O)N1SC(Cl)(Cl)Cl (stereo not given)
active: [1] 0.598 | [2] 0.601 | [5] 0.796 | [8] 0.519 | [9] 0.813 | [10] 0.398
inactive: [3] 0.983 | [4] 0.941 | [6] 0.954 | [7] 0.879

CCCCc1c(C)nc(NCC)nc1OS(=O)(=O)N(C)C
inactive: [1] 1.04 | [2] 1.06 | [3] 0.978 | [4] 1.02 | [5] 0.97 | [6] 0.981 | [7] 1 | [8] 1.05 | [9] 0.96 | [10] 0.969

CC(C)N(C(=O)COc1nnc(C(F)(F)F)s1)c1ccc(F)cc1
inactive: [1] 0.963 | [2] 1.07 | [3] 1.03 | [4] 1.07 | [5] 0.983 | [6] 1.01 | [7] 1.1 | [8] 1.02 | [9] 0.984 | [10] 1.09
